This is a sample that favours compounds with a hit; in the whole collection about 18% have one here.
DT40 TDP1 no CPT – qHTS for Inhibitors of human tyrosyl-DNA phosphodiesterase 1 (TDP1): qHTS in cells in absence of CPT | DT40 Tdp1-/- hTDP1 cells, no CPT, ATP luminescence, 48 h | Potency, µM (doses to about 46.2 µM), for the others: at the highest dose activity change, negative = growth inhibition, hits mostly inhibitors | actives 15% (n = 420,000); also: potency is read from the fitted curve at half-maximal effect; nearly all actives have a fitted effect of over 55% in size
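Growth kinetics read by CellTiter-Glo luminescence after ≥48 hr at 37 °C. Cells: DT40 Tdp1-/- stably carrying human TDP1, 400 per well, compound exposure in the absence of CPT (DMSO vehicle).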
LDHA block – LDHA (human) enzyme inhibition. P00338. purified LDHA, NADH/diaphorase-resazurin fluorescence; stronger effect = lower value. activity change, % (values are at about 110 or 230 µM). actives 0.15% (n = 480,000). AID 1347041; in the data active = activity change below about -30%; inconclusive = mostly about -25% to -30%;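 also: plate controls were DMSO wells for no effect and wells without enzyme for full effect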
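LDH5 2 nM; NADH 0.06 mM, pyruvate 0.2 mM; 200 mM Tris pH 7.4, EDTA, Tween-20; 5 min RT. Detection: diaphorase 0.133 mg/mL + resazurin 37 µM, fluorescence ex540/em590 at 0 and 20 min; normalized to enzyme-free and DMSO wells.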
TDP1 cell CPT – DT40-hTDP1 cell growth loss with CPT. actives 12% (n = 420,000). Potency, µM (doses to about 46.2 µM), for inactives: top-dose activity change, negative = growth inhibition, actives largely listed as inhibitors. chicken DT40 Tdp1-/-;hTDP1 cells + 20 nM CPT, ATP luminescence, 48 h. AID 686979; also: potency is read from the fitted curve at half-maximal effect; nearly all actives have a fitted effect of over 55% in size
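Cell growth measured by CellTiter-Glo luminescence after a minimum 48 h, 37 C compound exposure with 20 nM CPT in Tdp1-knockout DT40 cells stably expressing hTDP1, seeded 400/well; qHTS titration format.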
RORgamma inh – ROR gamma (mouse) transcription inhibition; Potency, µM (doses to about 53.6 µM), for inactives: top-dose activity change, negative = inhibition, hits mostly inhibitors; Drosophila S2 Gal4-RORgamma UAS-luciferase reporter, 20 h; P51450; actives 5.4% (n = 310,000); also: potency is read from the fitted curve at half-maximal effect; nearly all actives have a fitted effect of over 60% in size
Target sequence (P51450 whole entry, looked up, the tested form may be a part): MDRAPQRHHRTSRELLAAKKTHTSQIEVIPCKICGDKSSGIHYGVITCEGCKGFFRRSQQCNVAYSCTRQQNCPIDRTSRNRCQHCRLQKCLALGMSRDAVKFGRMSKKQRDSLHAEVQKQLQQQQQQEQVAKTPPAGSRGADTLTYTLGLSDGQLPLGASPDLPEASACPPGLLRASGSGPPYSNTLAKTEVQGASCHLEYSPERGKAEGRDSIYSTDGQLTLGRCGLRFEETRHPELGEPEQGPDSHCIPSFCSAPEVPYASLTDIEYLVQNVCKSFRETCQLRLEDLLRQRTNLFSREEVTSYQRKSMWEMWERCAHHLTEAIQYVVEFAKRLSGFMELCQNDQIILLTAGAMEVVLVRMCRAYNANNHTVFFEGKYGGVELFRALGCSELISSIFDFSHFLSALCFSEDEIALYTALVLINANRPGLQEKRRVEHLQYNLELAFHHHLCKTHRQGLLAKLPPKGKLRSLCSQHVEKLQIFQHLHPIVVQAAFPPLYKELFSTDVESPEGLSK
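Compounds are pin-transferred onto Drosophila Schneider cells expressing a copper-inducible Gal4–ROR gamma transactivation domain fusion. After 1 hr, copper sulfate is added to 700 uM final; luciferase is read 20 hr later.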
Gal4-VP16 FLuc – inhibits Gal4-VP16 luciferase reporter, ROR gamma counter-screen; Drosophila S2 Gal4-VP16 UAS-luciferase, luminescence, 20 h; Potency, µM (doses to about 53.6 µM), for the others: top-dose activity, negative = inhibition, actives largely listed as inhibitors; actives 3.5% (n = 310,000); AID 2546;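 also: Gal4-VP16 expression switched on by copper sulfate through the metallothionein promoter; potency is read from the fitted curve at half-maximal effect; nearly all actives have a fitted effect of over 50% in size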
IL1B secr inh – blocks inflammasome-driven IL-1 beta release | THP-1 LPS/ATP IL-1B secretion, AlphaLISA, 16 h; stronger effect = lower value | activity change, % at 57.5 µM | actives 4.7% (n = 360,000) | AID 743279; in the data active = activity change below about -50%; inconclusive = mostly about -30% to -49%
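THP-1 cells pretreated 1 hr with compounds (up to 57.5 uM final), then stimulated with LPS (250 ng/mL final) plus ATP (1.25 mM final); secreted IL-1B measured by AlphaLISA after 16 hr, decreased signal indicating inhibition.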
An asterisk follows results filed as active; ? = inconclusive; . = no result given; [ ] = dose if it differs, or a comment. Unless noted, calls follow the shape of the dose curve; as a rule, active = well fitted curve in the direction sought with a large enough effect; inconclusive = small, poorly fitted or top-dose-only effect, or another doubt; inactive = no such curve, though single readings can be large; an effect the other way counts as inactive or inconclusive. Unless noted, % is scaled to controls: 0 for no effect and ±100 for the full control effect.

SMILES	DT40 TDP1 no CPT	LDHA block	TDP1 cell CPT	RORgamma inh	Gal4-VP16 FLuc	IL1B secr inh
COc1ccccc1OCCCn1c(C2CC(=O)N(c3ccccc3Cl)C2)nc2ccccc21 (stereo unspecified)	6.5µM*	1	13µM*	.	.	.
CCCOc1ccc(Br)cc1/C=C(/C#N)C(=O)OC	.	-2	.	.	.	.
Cn1ncc2c(N3CCOCC3)ncnc21	-18%	-10	-25%	7%	-3%	-11
CCOC(=O)c1cccc(Nc2nc3ccccc3nc2NS(=O)(=O)c2ccccc2)c1	.	-3	.	.	.	.
S=C(NCc1ccc(Cl)cc1)Nc1ccncc1	?	-3	8.2µM*	?	7.1µM*	-17
CC(C)c1noc(CCCC(=O)Nc2cccc(OC3CCCC3)c2)n1	.	-12	.	.	.	.
CC1C(=O)N(Cc2cn(CCC3OCCCO3)nn2)CCS(=O)(=O)N1Cc1ccc(-c2ccccc2)cc1 (stereo unspecified)	16µM*	-1	?	.	.	-11
CCN(CC)S(=O)(=O)c1ccc(C(=O)NC(=S)N(CCC#N)Cc2cccnc2)cc1	3%	1	-4%	3.5µM*	11µM*	32
O=C(Nc1nnc(-c2ccco2)o1)c1ccc(S(=O)(=O)N2CCCC2)cc1	?	0	?	30%	-6%	50
O=C(CN1CCN(c2ccccn2)CC1)Nc1ccc(OC(F)(F)F)cc1	23µM*	-6	-5%	53%	6%	-25
CCOC(=O)N1CCN(C(=O)c2ccccc2NC(=O)COc2ccccc2C)CC1	21µM*	-16	?	?	8%	0
OCCN(Cc1ccccc1)CC(O)COc1ccc(-c2ccccc2)cc1 (stereo unspecified)	?	3	29µM*	?	?	-76*
COc1ccc(-c2nn(-c3ccccc3)cc2/C=C(\C#N)C(N)=O)cc1[N+](=O)[O-]	-4%	-1	14%	8%	-16%	-2
CC1CN(C(=O)N2CCC(C(=O)NC3CCCCCC3)CC2)c2cc(Cl)ccc2O1 (stereo unspecified)	18µM*	-3	15µM*	.	.	.
O=C(/C=C/c1ccc([N+](=O)[O-])cc1)Nc1ncc([N+](=O)[O-])s1	8.2µM*	-9	5.8µM*	?	7.1µM*	-78*
O=C(CSc1ncc(-c2ccc(F)cc2)o1)NC(=O)c1ccccc1	.	3	.	.	.	.
COc1cccc(CNc2nc(-c3cccnc3)nc3ccccc23)c1	?	-1	?	0%	-4%	-93*
Cc1[nH]n(C(N)=S)c(=O)c1N=Nc1cccc(Cl)c1	?	-6	?	0.28µM*	1.6µM*	-3
COC(=O)[C@@H]1CC[C@H](C)[C@@H](c2ccc(C)cc2)N1C(=O)c1ccc(/C=N/O[C@@H](C)CN2CCCCc3nc(C)c(C)cc32)cc1	.	.	.	?	20µM*	.
O=C1NC[C@H](CCCCN2C[C@H](Cc3ccccc3)N(CCc3ccc(O)cc3)C(=O)C2=O)N(CCC2CCCCC2)C1=O	?	-1	?	.	.	-57*
O=C(Nc1ccccc1)c1ccc2c(c1)CCN2S(=O)(=O)c1ccccc1	?	-11	?	34%	-12%	-22
COc1ccc(Cc2nc3ccc(C(=O)NCCc4ccncc4)cc3o2)cc1OC	-28%	1	-28%	-2%	-9%	0
COc1ccc(C(=O)C=Cc2ccc(OCc3ccccc3)c(OC)c2)cc1OC	4.6µM*	-11	7.3µM*	.	.	-90*
CCOC(=O)c1cccc(NC(=O)C2CCC(CNc3c(N4CCOCC4)c(=O)c3=O)CC2)c1 (stereo unspecified)	-1%	-6	-3%	-2%	12%	-11
Cc1cc2nc(-c3cccc(NC(=O)COc4ccc(C(C)C)cc4)c3)oc2cc1C	16µM*	5	21µM*	.	.	.
SMILES	DT40 TDP1 no CPT	LDHA block	TDP1 cell CPT	RORgamma inh	Gal4-VP16 FLuc	IL1B secr inh
CCCC(=O)C1=C(O)C(C(=O)OC)C(C)(C)CC1=Nc1ccncc1 (stereo unspecified)	-12%	0	-26%	-18%	4%	0
COc1ccc2c(c1)c1c(c(=O)n(-c3cccc(Cl)c3)c(=O)n1CC(=O)N1CCCC1)n2C	?	0	23µM*	.	.	.
Cc1cccc(NCCC#N)c1C	.	0	.	.	.	.
O=C(NC1CCOC1=O)C1CCCCC1 (stereo unspecified)	.	-6	.	.	.	.
Cn1cc(C(C(=O)O)N2CCN(c3ncc(Br)cn3)CC2)c2cc(C(=O)O)ccc21 (stereo unspecified)	.	5	.	.	.	.
CN1C/C(=C/c2ccccc2[N+](=O)[O-])C(=O)/C(=C\c2ccccc2[N+](=O)[O-])C1	0.92µM*	4	0.52µM*	.	.	-98*
OCCC1CN(Cc2cnc(-c3ccccc3)s2)CCN1C1CCCCC1 (stereo unspecified)	?	1	-5%	-4%	7%	-3
COc1cc(Br)c(CC(=O)Oc2c(C)cccc2C)cc1OC	.	-1	.	.	.	.
COc1ccc(Nc2nc(N)nc(CSC(=S)N3CCN(c4ccccc4)CC3)n2)cc1	18µM*	-10	?	24%	1%	-15
CC1(Cc2ccc(OC(F)(F)F)cc2)C(=O)Nc2ccc(OC(F)(F)F)cc21 (stereo unspecified)	?	2	?	.	.	-13
CCCCN(CC)C(=O)c1cc2c(=O)n3ccccc3nc2n1C	?	-4	?	.	.	.
O=c1[nH]c2ccccc2n1Cc1ccc(Cl)cc1	?	-6	-20%	12%	-4%	-4
Cc1cc(C)c(S(=O)(=O)Nc2c(C)[nH]c(=O)[nH]c2=O)c(C)c1	23µM*	-2	16µM*	?	-8%	1
COc1cc(/C=C2\CCC(C)C3=C(c4cc(OC)c(OC)c(OC)c4)C(C#N)=C(N)OC32)cc(OC)c1OC (stereo unspecified)	3.7µM*	8	2.6µM*	.	.	-16
CN(Cc1ccc2c(c1)OCO2)C(=O)c1nn(-c2ccccc2)c(=O)c2ccccc12	.	-35*	.	.	.	.
CCOc1ccccc1CNC(=O)CN1C(=O)CCc2cc(S(=O)(=O)N3CCCCC3)ccc21	21µM*	4	?	.	.	.
CC(C)Cc1ccc(C(C)(N)C(=O)O)cc1 (stereo unspecified)	.	2	.	.	.	.
CCCCNC(=O)C[C@@H]1C[C@@]2(C(=O)OC)CCCCC=C2N(Cc2ccccc2)C1=O	?	1	?	.	.	16
Cc1cc(-n2c(C)nc3ccccc3c2=O)ccc1NC(=O)c1cccc([N+](=O)[O-])c1	12µM*	-3	16µM*	.	.	.
Cc1ccccc1C1c2[nH]c3ccccc3c2C[C@H]2C(=O)N(c3ccccc3C(=O)NCCCN3CCOCC3)C(=O)N12 (stereo partly specified)	16µM*	-2	23µM*	-7%	-3%	-7
CCOC(=O)N(C)c1c(CC)nc2c(OCc3cccc(Cl)c3)cccn12	?	-3	?	.	.	-7
COc1cc(NC(=O)c2c3c(nc4ccccc24)C(=O)N(C2CCCCC2)C3)cc(OC)c1	-15%	4	-21%	.	.	.
FC(F)(F)c1nnc(-c2ccccc2)nc1Sc1ccccc1	10µM*	-2	15µM*	?	?	-121*

Bioassay records from PubChem.
